Consider 20 compounds from PubChem BioAssay.

What is called inhibition is the change of the read-out against control, counted positive when it falls.

The nature of experiment [1]: antimalarial activity against Dd2 strain (AID 2302;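 active means growth inhibition above 50% at the single 2 µM test dose, taken to imply half-maximal potency below 2 µM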;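 further: 0% = DMSO untreated growth and 100% = chloroquine plus artemisinin killed control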). The following applies: P. falciparum Dd2 in RBCs, LDH growth readout, 72 h; at 2 µM; active compounds read high.
Experiment [2] in a line: HepG2 cytotoxicity, primary screen, cytotoxicity control for P. falciparum antimalarial project, cell-based, ATP luminescence (AID 2303;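 active means inhibition above 50%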;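 further: 0% = DMSO wells and 100% = digitonin-killed cells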). The following applies: HepG2 viability, 24-48 h, at 10 µM, active compounds read high.
Experiment [3] has as its target L-lactate dehydrogenase (Plasmodium falciparum (isolate CDC / Honduras)) (UniProt Q27743). The experiment can be described thus: PfLDH activity inhibition – cell lysate, 3D7 strain, counter-screen for P. falciparum growth inhibition project (AID 2304).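 Further: 0% = vehicle and 100% = reference inhibitor.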 The following applies: P. falciparum 3D7 crude extract, LDH APAD/NBT absorbance; at 2 µM; active compounds read high. On the technique in general: A counterscreen serves to expose hits that act by an unwanted route or on another target.

Experiment [4] is described as follows: inhibition of 3D7 malaria parasite growth – strain 3D7 (AID 2306).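 Further: 0% = DMSO wells and 100% = chloroquine plus artemisinin control wells.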 The following applies: P. falciparum 3D7 erythrocytic growth, LDH absorbance, 72 h; at 2 µM; active compounds read high.
In experiment [5] the target is Calcium-dependent protein kinase 1 (Plasmodium falciparum (isolate 3D7)) (UniProt P62344). The experiment can be described thus: PfCDPK1 kinase inhibitors, biochemical, TCAMS library (AID 1159585; cut-off not given, nearly all actives have IC50 up to about 0.98 µM;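 further: inhibitors leave more ATP so luminescence rises with inhibition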). The following applies: recombinant PfCDPK1, Kinase-Glo ATP depletion luminescence. For orientation: Kinase-Glo reads ATP consumption through a luciferase reaction.
Calcium-dependent protein kinase 1 (Plasmodium falciparum (isolate 3D7)), sequence (P62344 whole entry, looked up): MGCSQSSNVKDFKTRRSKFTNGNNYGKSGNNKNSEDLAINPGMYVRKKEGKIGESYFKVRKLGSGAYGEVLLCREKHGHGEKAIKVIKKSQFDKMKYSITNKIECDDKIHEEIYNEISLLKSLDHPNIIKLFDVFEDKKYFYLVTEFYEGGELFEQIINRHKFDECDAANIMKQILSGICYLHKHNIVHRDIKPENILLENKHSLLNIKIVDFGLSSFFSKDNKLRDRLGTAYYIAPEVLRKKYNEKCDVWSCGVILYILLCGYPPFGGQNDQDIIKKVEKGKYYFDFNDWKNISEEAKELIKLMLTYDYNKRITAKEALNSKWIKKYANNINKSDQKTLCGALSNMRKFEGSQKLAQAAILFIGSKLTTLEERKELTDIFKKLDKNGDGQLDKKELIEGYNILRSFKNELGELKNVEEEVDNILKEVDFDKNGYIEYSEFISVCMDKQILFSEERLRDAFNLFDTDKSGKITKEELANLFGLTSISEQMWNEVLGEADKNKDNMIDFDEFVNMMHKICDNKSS
For experiment [6], the target named is Plasmodium falciparum protein kinase 6 (PK6, PF3D7_1337100) (UniProt Q8IDW1). In words: PfPK6 kinase inhibitors, biochemical, TCAMS library (AID 1159586). The following applies: recombinant PfPK6, Kinase-Glo ATP depletion luminescence.
Plasmodium falciparum protein kinase 6 (PK6, PF3D7_1337100), sequence (Q8IDW1 1-305): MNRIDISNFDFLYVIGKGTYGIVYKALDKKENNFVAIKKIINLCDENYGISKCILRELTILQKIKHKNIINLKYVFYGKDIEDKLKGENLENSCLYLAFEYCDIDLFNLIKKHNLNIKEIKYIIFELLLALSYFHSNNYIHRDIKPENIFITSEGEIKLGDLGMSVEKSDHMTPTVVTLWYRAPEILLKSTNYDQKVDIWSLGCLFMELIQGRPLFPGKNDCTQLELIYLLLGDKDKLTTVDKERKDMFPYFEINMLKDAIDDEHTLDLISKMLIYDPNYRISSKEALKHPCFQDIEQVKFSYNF
Experiment [7] concerns the target Protein kinase 7 (PK7), Plasmodium falciparum 3D7 (PF3D7_0213400) (UniProt Q7YTF7). The experiment can be described thus: inhibition of Plasmodium PK7 catalytic activity – biochemical, TCAMS antimalarial set, Kinase-Glo luminescence (AID 1159587). The note with it: recombinant PfPK7, Kinase-Glo ATP depletion luminescence.
Experiment [8] has as its target Calcium-dependent protein kinase 4 (Plasmodium falciparum (isolate 3D7)) (UniProt Q8IBS5). In words: PfCDPK4 kinase inhibitors, biochemical, TCAMS library (AID 1159588; cut-off not given, nearly all actives have IC50 up to about 0.91 µM). The note with it: recombinant PfCDPK4, Kinase-Glo ATP depletion luminescence.

A number with no mark means an inactive call. For some of these results: Results with a measured potency or affinity are listed apart. Activity calls are given as the source filed them. Unless noted, how the calls were made is not given here.

Calcium-dependent protein kinase 4 (Plasmodium falciparum (isolate 3D7)), sequence (Q8IBS5 whole entry, looked up): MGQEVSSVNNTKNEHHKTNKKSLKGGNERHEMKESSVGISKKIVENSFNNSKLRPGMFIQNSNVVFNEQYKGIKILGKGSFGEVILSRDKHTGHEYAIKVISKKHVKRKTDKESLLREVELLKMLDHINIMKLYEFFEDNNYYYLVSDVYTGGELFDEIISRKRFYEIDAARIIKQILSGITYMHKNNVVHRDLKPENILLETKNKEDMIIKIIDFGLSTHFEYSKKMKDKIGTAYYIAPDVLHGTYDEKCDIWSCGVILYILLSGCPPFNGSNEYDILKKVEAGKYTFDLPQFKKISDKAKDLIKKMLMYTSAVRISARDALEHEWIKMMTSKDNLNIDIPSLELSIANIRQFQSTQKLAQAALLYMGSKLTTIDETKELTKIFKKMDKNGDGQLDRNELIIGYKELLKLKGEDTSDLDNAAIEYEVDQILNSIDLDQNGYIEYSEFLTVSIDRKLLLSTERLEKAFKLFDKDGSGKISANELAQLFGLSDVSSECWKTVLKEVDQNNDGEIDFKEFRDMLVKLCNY
Protein kinase 7 (PK7), Plasmodium falciparum 3D7 (PF3D7_0213400), sequence (Q7YTF7 1-343): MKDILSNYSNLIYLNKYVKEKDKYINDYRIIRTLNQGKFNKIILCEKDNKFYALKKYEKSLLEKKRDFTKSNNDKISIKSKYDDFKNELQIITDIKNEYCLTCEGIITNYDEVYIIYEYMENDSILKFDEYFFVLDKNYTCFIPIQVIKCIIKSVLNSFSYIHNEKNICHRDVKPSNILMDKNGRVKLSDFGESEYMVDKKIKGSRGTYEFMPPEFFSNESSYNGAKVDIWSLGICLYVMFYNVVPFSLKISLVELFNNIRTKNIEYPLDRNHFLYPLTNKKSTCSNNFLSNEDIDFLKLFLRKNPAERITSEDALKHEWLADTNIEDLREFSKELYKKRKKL
L-lactate dehydrogenase (Plasmodium falciparum (isolate CDC / Honduras)), sequence (Q27743 whole entry, looked up): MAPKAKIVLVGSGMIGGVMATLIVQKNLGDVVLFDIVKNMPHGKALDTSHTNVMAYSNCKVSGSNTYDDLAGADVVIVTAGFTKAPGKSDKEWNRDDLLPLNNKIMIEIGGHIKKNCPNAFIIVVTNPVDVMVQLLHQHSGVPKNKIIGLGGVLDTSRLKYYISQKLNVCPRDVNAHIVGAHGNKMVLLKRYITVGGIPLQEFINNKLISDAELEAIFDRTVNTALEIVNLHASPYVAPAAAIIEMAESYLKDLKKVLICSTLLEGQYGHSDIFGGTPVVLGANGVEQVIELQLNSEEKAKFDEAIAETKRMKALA

In the case of `COc1ccc(CCN2CCC(NCc3cccc(N(C)C)c3)CC2)cc1`, the values for the growth inhibition in experiment [1] and in experiment [4] were 7% and 98% (active), respectively. In addition, the inhibition in experiment [2] was 18%; in experiment [3], 2%. The result in experiment [5], in experiment [6], in experiment [7] and in experiment [8] was inactive.

`CN(C)C(CNC(=O)c1cc(-c2ccncc2)c(-c2cc3ccccc3[nH]2)o1)c1ccccc1` (stereo not given): the growth inhibition was 62% (active) in experiment [1] and 96% (active) in experiment [4]. The inhibition was 3% in experiment [2] and -2% in experiment [3]. The outcome in experiment [5], in experiment [6], in experiment [7] and in experiment [8] was inactive.

Turning to `CNC(=O)COC(=O)c1c2c(nc3ccccc13)C(=Cc1ccc3c(c1)OCO3)CCC2`, the values for the growth inhibition in experiment [1] and in experiment [4] were 36% and 83% (active), respectively. The inhibition was 7% in experiment [2] and -2% in experiment [3]. For the same compound, the result in experiment [5], in experiment [6], in experiment [7] and in experiment [8] was inactive.

On to `Cc1noc(NC(=O)c2sc3ccccc3c2O)c1C`, for which the growth inhibition in experiment [1] was 50% (active); in experiment [4] it was 90% (active). Besides, the figures for the inhibition in experiment [2] and in experiment [3] were -12% and 0%, respectively. The result in experiment [5], in experiment [6], in experiment [7] and in experiment [8] was inactive.

`CCN(CC)CCCCOc1ccc2c(c1)C(=O)c1cc(OCCCCN(CC)CC)ccc1-2`: the growth inhibition in experiment [1] is 44%; in experiment [4], 102% (active). Besides, the values for the inhibition in experiment [2] and in experiment [3] were 24% and -6%, respectively. Also, the result in experiment [5], in experiment [6], in experiment [7] and in experiment [8] was inactive.

As for `CS(=O)(=O)N1CC2(CCN(CCC(NC(=S)Nc3ccccc3)c3ccc(Cl)c(Cl)c3)CC2)c2ccccc21` (stereo not given), the growth inhibition in experiment [1] was 80% (active); in experiment [4], 98% (active). Further, the inhibition in experiment [2] was 24%; in experiment [3] it was -1%. Besides, the outcome in experiment [5], in experiment [6], in experiment [7] and in experiment [8] was inactive.

Turning to `O=C(Nc1cccc(-c2cccc(-c3nc4ccccc4[nH]3)c2)c1)Nc1ccc2c(c1)OCO2`, the growth inhibition is 57% (active) in experiment [1] and 101% (active) in experiment [4]. The results for the inhibition in experiment [2] and in experiment [3] were 25% and -4%, respectively. Also, the result in experiment [5], in experiment [6], in experiment [7] and in experiment [8] was inactive.

Regarding `Cc1cc([N+](=O)[O-])ccc1NC(=O)Nc1cccc(C(F)(F)F)c1`, the growth inhibition in experiment [1] was 100% (active); in experiment [4] it was 102% (active). Further, the values for the inhibition in experiment [2] and in experiment [3] were 15% and -1%, respectively. Moreover, the outcome in experiment [5], in experiment [6], in experiment [7] and in experiment [8] was inactive.

Take `c1ccc2[nH]c(-c3ccc(-c4ccc(CNC5CC5)cc4)s3)nc2c1`: the growth inhibition was 19% in experiment [1] and 91% (active) in experiment [4]. Besides, the inhibition was 25% in experiment [2] and -7% in experiment [3]. Also, the result in experiment [5], in experiment [6], in experiment [7] and in experiment [8] was inactive.

`CC(=O)Nc1cc(C(=O)Nc2cccc(-c3cccc(-c4nc5ccc(C(F)(F)F)cc5[nH]4)c3)c2)ccc1C`: the growth inhibition is 43% in experiment [1] and 97% (active) in experiment [4]. Further, the results for the inhibition in experiment [2] and in experiment [3] were 56% (active) and -4%, respectively. Besides, the result in experiment [5], in experiment [6], in experiment [7] and in experiment [8] was inactive.

On to `FC(F)(F)c1ccc(CNC2CCN(CC3CCCCC3)CC2)cc1`, for which the figures for the growth inhibition in experiment [1] and in experiment [4] were 5% and 87% (active), respectively. Also, the inhibition in experiment [2] is 4%; in experiment [3] it was -4%. The outcome in experiment [5], in experiment [6], in experiment [7] and in experiment [8] was inactive.

Turning to `Cn1c(=N)n(CC(=O)N2CCc3ccc(Cl)cc3C2Cc2ccc(Cl)c(Cl)c2)c2ccccc21` (stereo not given), the results for the growth inhibition in experiment [1] and in experiment [4] were 52% (active) and 102% (active), respectively. Besides, the inhibition was 99% (active) in experiment [2] and -1% in experiment [3]. Moreover, the outcome in experiment [5], in experiment [6], in experiment [7] and in experiment [8] was inactive.

Turning to `Oc1ccc(Nc2nc(N3CCCC3)c3ccccc3n2)cc1`, the figures for the growth inhibition in experiment [1] and in experiment [4] were 100% (active) and 102% (active), respectively. For the same compound, the figures for the inhibition in experiment [2] and in experiment [3] were 10% and -6%, respectively. The outcome in experiment [5], in experiment [6], in experiment [7] and in experiment [8] was inactive.

On to `CCNc1cc(C(=O)N[C@@H](Cc2ccccc2)[C@H](O)CN[C@H](C)C(C)(C)C)cc(N2CCCCS2(=O)=O)c1`, for which the growth inhibition in experiment [1] was 41%; in experiment [4], 95% (active). Moreover, the inhibition is 4% in experiment [2] and -2% in experiment [3]. The result in experiment [5], in experiment [6], in experiment [7] and in experiment [8] was inactive.

Regarding `CC(C)(C)c1ccc2nc(-c3ccc(C(=O)NCCCc4ccccc4)cc3)[nH]c2c1`, the growth inhibition in experiment [1] is 14%; in experiment [4] it was 95% (active). The inhibition in experiment [2] was 11%; in experiment [3], 5%. Further, the outcome in experiment [5], in experiment [6], in experiment [7] and in experiment [8] was inactive.

`Fc1ccc(Nc2ccnc3cc(-c4ccc(CN5CCOCC5)o4)ccc23)c(Cl)c1`: the growth inhibition in experiment [1] is 100% (active); in experiment [4], 101% (active). The results for the inhibition in experiment [2] and in experiment [3] were 42% and 5%, respectively. Besides, the outcome in experiment [5], in experiment [6], in experiment [7] and in experiment [8] was inactive.

As to `CN1CCC(Oc2cc(CN3CC[C@H](NC(=O)c4ccc(Cl)c(Cl)c4)C3)ccc2I)C1` (stereo not given in full), the results for the growth inhibition in experiment [1] and in experiment [4] were 24% and 97% (active), respectively. Further, the results for the inhibition in experiment [2] and in experiment [3] were 68% (active) and 1%, respectively. Also, the outcome in experiment [5], in experiment [6], in experiment [7] and in experiment [8] was inactive.

For the compound `CCNC(=O)NC1CCN(Cc2c(-c3cccs3)nc3ccccc3c2C(=O)N[C@@H](C)C2CCCCC2)CC1`, the growth inhibition in experiment [1] is 96% (active); in experiment [4], 95% (active). The figures for the inhibition in experiment [2] and in experiment [3] were -1% and -2%, respectively. Moreover, the result in experiment [5], in experiment [6], in experiment [7] and in experiment [8] was inactive.

Consider `CC1CN=C(c2ccc(NC(=O)c3ccc(C(=O)Nc4ccc(C5=NCC(C)N5)cc4)cc3)cc2)N1` (stereo not given), for which the figures for the growth inhibition in experiment [1] and in experiment [4] were 100% (active) and 99% (active), respectively. Besides, the inhibition in experiment [2] is 15%; in experiment [3], -7%. In addition, the outcome in experiment [5], in experiment [6], in experiment [7] and in experiment [8] was inactive.

Turning to `COc1cc(CNc2ncc(-c3ccsc3)c(-c3nccs3)n2)cc(OC)c1`, the growth inhibition in experiment [1] was 82% (active); in experiment [4], 86% (active). The inhibition in experiment [2] is 3%; in experiment [3], -3%. In addition, the result in experiment [5], in experiment [6], in experiment [7] and in experiment [8] was inactive.
